{
  "source": "PubChem BioAssay (NCI)",
  "note": "Compounds without any hit were thinned out: in the full panel of roughly 83,000, 20% have a hit.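 48-hour exposure, single concentration, 96-well plates; percent growth endpoint where 0 means no net growth. Active: below 10.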 Unmarked numbers belong to inactive results. The source made the active and inactive calls.",
  "data": [
    {"system": "SNB-19 CNS", "assay": "NCI-60 one-dose screen, 48 h (100 = growth as untreated, 0 = no growth, -100 = all killed)", "conditions": "10 µM unless noted", "values": [
      {"molecule": "CCOc1ccccc1CN1CCc2nc3cc(C(C)(C)C)[nH]n3c(=O)c2C1", "growth": "94.8%"},
      {"molecule": "COc1ccc2sc(N(Cc3cccnc3)C(=O)c3ccc(C#N)cc3)nc2c1", "growth": "98.6%"},
      {"molecule": "COc1cc(/C=C2\\CN(S(=O)(=O)c3ccccc3)C/C(=C\\c3cc(CN4CCCC4)c(O)c(OC)c3)C2=O)cc(CN2CCCC2)c1O", "growth": "12.2%"},
      {"molecule": "Cc1c(C(=O)OCCO)cc(-c2ccc(Cl)cc2)n1-c1ccc(Cl)cc1Cl", "growth": "90.6%"},
      {"molecule": "CC(=O)n1cc(-c2c[nH]c3ccccc23)c(-c2ccc(Cl)cc2)n1", "growth": "112%"},
      {"molecule": "COc1cc(C=C2C(=O)N(C)C(=O)N(C)C2=O)cc(CN2CCCCC2)c1O", "growth": "92.6%"},
      {"molecule": "O=C(CSc1nc2ccccc2c(=O)n1-c1ccccc1)Nc1ccc(C(=O)/C=C/c2ccc(Cl)cc2)cc1", "growth": "96.1%"},
      {"molecule": "CCCCN1CCN(c2ccc3nc(-c4ccc5nc(-c6ccc(OC)c(OC)c6)[nH]c5c4)[nH]c3c2)CC1", "growth": "0.577% (active)"},
      {"molecule": "CC(C)(C)c1ccc(C2CC(=O)C3=C(C2)Nc2ccccc2N(C(=O)c2ccccc2Cl)C3c2ccc(F)cc2)cc1", "note": "(stereo not drawn)", "growth": "9.35% (active)"},
      {"molecule": "CCOC(=O)c1sc(-c2ccc(OS(=O)(=O)c3ccc(Br)s3)c(C=O)c2)nc1C", "growth": "14.4%"},
      {"molecule": "CC(=O)Nc1nc2c(s1)CCc1c-2cn(S(=O)(=O)c2ccccc2)c1-c1ccccc1", "growth": "93.6%"},
      {"molecule": "Clc1ccc(Oc2ccc(Nc3ncnc4onc(-c5ccccc5)c34)cc2)c(Cl)c1", "growth": "106%"},
      {"molecule": "CCN1C(=O)N(CC)C2Nn3c(s/c(=C\\c4ccccc4F)c3=O)=NC21", "note": "(stereo not drawn)", "growth": "45.5%"},
      {"molecule": "CCCCC1COc2cccc3c2N1C=C/C3=C\\C(=O)N(C)c1ccccc1", "note": "(stereo not drawn)", "growth": "52.3%"},
      {"molecule": "COC(=O)/C(=C\\c1c(-c2ccccc2)[nH]c2ccccc12)S(C)(=O)=O", "growth": "37.6%"},
      {"molecule": "COC(=O)c1c2c(c(C)[n+]([O-])c1C)C(=O)C=C(NCc1ccccc1)C2=O", "growth": "-11.4% (active)"},
      {"molecule": "c1ccc(CNc2nc(Nc3ccccc3)nc3ccccc23)cc1", "growth": "47.3%"},
      {"molecule": "COc1ccc(/C=C/C(=O)c2c(C)nc3ccccc3c2/C=C/c2ccccc2)cc1O", "growth": "67.3%"},
      {"molecule": "COc1ccc(OC)c(NC(=O)/C(C#N)=C/c2ccco2)c1", "growth": "93.8%"},
      {"molecule": "COC(=O)/C(CCC=C(C)C)=C1\\[C@@H](OC(C)=O)C[C@@]2(C)[C@H]1C[C@@H](O)[C@H]1[C@@]3(C)CC[C@H](NCCCNCCCCNCCCN)[C@@H](C)[C@@H]3CC[C@@]12C", "growth": "61.8%"},
      {"molecule": "O=C1c2cc(Br)ccc2Oc2cc([N+](=O)[O-])ccc2N1c1ccc(I)cc1F", "growth": "94%"},
      {"molecule": "O=C(Nc1ccc(Br)cc1F)c1cc(I)ccc1O", "growth": "13.3%"},
      {"molecule": "COc1ccc(-c2cn3c(C(=O)Nc4ccccc4Cl)c(-c4ccccc4)c4c3n2CCCC4)cc1", "growth": "96.6%"},
      {"molecule": "CSc1nc2c(c(=O)[nH]1)N=C1c3ccccc3C(=O)C1C(c1ccccc1)N2", "note": "(stereo not drawn)", "growth": "39.8%"},
      {"molecule": "O=c1[nH]nnc2c1ncn2C1OC(CO)C(O)C1O", "note": "(stereo not drawn)", "growth": "105%"},
      {"molecule": "O=Cc1c(OCc2cnnn2CC(=O)Nc2ccc(Cl)cc2)ccc2ccccc12", "growth": "93.8%"},
      {"molecule": "O=C(c1nc2ccccc2[nH]1)C1[C@@H](c2cccc(O)c2)C2CC3CCCCC3N2[C@@]12C(=O)Nc1cc(Cl)ccc12", "note": "(stereo partly drawn)", "growth": "42.4%"},
      {"molecule": "Nc1nc(N)c2c(n1)NC1(C=C(O)c3ccccc31)C1=C(N2)c2ccccc2C1=O", "note": "(stereo not drawn)", "growth": "103%"},
      {"molecule": "COc1ccc(/C(C#N)=C/c2nc3c(N4CCOCC4)nc(Cl)nc3n2C)cc1OC", "growth": "23.5%"},
      {"molecule": "COc1cccc2c1C=C1CCCCC3=Cc4c(OC)cccc4OC13O2", "growth": "51.3%"},
      {"molecule": "COc1ccc(/C=C/C(=O)c2ccc(Nc3nc(NCCO)nc(Nc4ccc(Cl)cc4)n3)cc2)cc1", "growth": "85%"},
      {"molecule": "O=NN(C(=O)NC1CCC(C(=O)O)CC1)C1CCC(C(=O)O)CC1", "note": "(stereo not drawn)", "growth": "100%"},
      {"molecule": "CN1CCN(Cc2ccc(NC(=O)c3cncc(C#Cc4nc(N)nc5[nH]ncc45)c3)cc2C(F)(F)F)CC1", "growth": "108%"},
      {"molecule": "Nc1nc(-c2cnccn2)nn1-c1nc2ccccc2s1", "growth": "98.2%"},
      {"molecule": "CCOC(=O)c1cc2c(n1Cc1cc(OC)cc(OC)c1)-c1oncc1CCC2", "growth": "28.5%"},
      {"molecule": "CCOC(=O)c1c(Cl)c2c(n1Cc1ccccc1)-c1oncc1CCC2", "growth": "83.2%"},
      {"molecule": "COc1nc2c(c(=O)n1C)N=C1c3ccccc3C(=O)C1C(c1ccccc1)N2", "note": "(stereo not drawn)", "growth": "91.7%"},
      {"molecule": "CC1=C(CC(=O)c2cccc([N+](=O)[O-])c2)C(=O)c2ccccc2C1=O", "growth": "13%"},
      {"molecule": "O=C(Nc1ccc(-c2nc3cc4ccccc4cc3[nH]2)cc1)c1cccc(Br)c1", "growth": "36.2%"}
    ]},
    {"system": "U251 CNS", "assay": "NCI-60 one-dose screen, 48 h (100 = growth as untreated, 0 = no growth, -100 = all killed)", "conditions": "10 µM unless noted", "values": [
      {"molecule": "CCOc1ccccc1CN1CCc2nc3cc(C(C)(C)C)[nH]n3c(=O)c2C1", "growth": "104%"},
      {"molecule": "COc1ccc2sc(N(Cc3cccnc3)C(=O)c3ccc(C#N)cc3)nc2c1", "growth": "67.4%"},
      {"molecule": "COc1cc(/C=C2\\CN(S(=O)(=O)c3ccccc3)C/C(=C\\c3cc(CN4CCCC4)c(O)c(OC)c3)C2=O)cc(CN2CCCC2)c1O", "growth": "-21.7% (active)"},
      {"molecule": "Cc1c(C(=O)OCCO)cc(-c2ccc(Cl)cc2)n1-c1ccc(Cl)cc1Cl", "growth": "77.7%"},
      {"molecule": "CC(=O)n1cc(-c2c[nH]c3ccccc23)c(-c2ccc(Cl)cc2)n1", "growth": "74.9%"},
      {"molecule": "COc1cc(C=C2C(=O)N(C)C(=O)N(C)C2=O)cc(CN2CCCCC2)c1O", "growth": "99.6%"},
      {"molecule": "O=C(CSc1nc2ccccc2c(=O)n1-c1ccccc1)Nc1ccc(C(=O)/C=C/c2ccc(Cl)cc2)cc1", "growth": "106%"},
      {"molecule": "CCCCN1CCN(c2ccc3nc(-c4ccc5nc(-c6ccc(OC)c(OC)c6)[nH]c5c4)[nH]c3c2)CC1", "growth": "-45.3% (active)"},
      {"molecule": "CC(C)(C)c1ccc(C2CC(=O)C3=C(C2)Nc2ccccc2N(C(=O)c2ccccc2Cl)C3c2ccc(F)cc2)cc1", "note": "(stereo not drawn)", "growth": "3.98% (active)"},
      {"molecule": "CCOC(=O)c1sc(-c2ccc(OS(=O)(=O)c3ccc(Br)s3)c(C=O)c2)nc1C", "growth": "-4.79% (active)"},
      {"molecule": "CC(=O)Nc1nc2c(s1)CCc1c-2cn(S(=O)(=O)c2ccccc2)c1-c1ccccc1", "growth": "62.4%"},
      {"molecule": "Clc1ccc(Oc2ccc(Nc3ncnc4onc(-c5ccccc5)c34)cc2)c(Cl)c1", "growth": "102%"},
      {"molecule": "CCN1C(=O)N(CC)C2Nn3c(s/c(=C\\c4ccccc4F)c3=O)=NC21", "note": "(stereo not drawn)", "growth": "26.1%"},
      {"molecule": "CCCCC1COc2cccc3c2N1C=C/C3=C\\C(=O)N(C)c1ccccc1", "note": "(stereo not drawn)", "growth": "33.9%"},
      {"molecule": "COC(=O)/C(=C\\c1c(-c2ccccc2)[nH]c2ccccc12)S(C)(=O)=O", "growth": "26.4%"},
      {"molecule": "COC(=O)c1c2c(c(C)[n+]([O-])c1C)C(=O)C=C(NCc1ccccc1)C2=O", "growth": "-9.66% (active)"},
      {"molecule": "c1ccc(CNc2nc(Nc3ccccc3)nc3ccccc23)cc1", "growth": "29.6%"},
      {"molecule": "COc1ccc(/C=C/C(=O)c2c(C)nc3ccccc3c2/C=C/c2ccccc2)cc1O", "growth": "49%"},
      {"molecule": "COc1ccc(OC)c(NC(=O)/C(C#N)=C/c2ccco2)c1", "growth": "94.2%"},
      {"molecule": "COC(=O)/C(CCC=C(C)C)=C1\\[C@@H](OC(C)=O)C[C@@]2(C)[C@H]1C[C@@H](O)[C@H]1[C@@]3(C)CC[C@H](NCCCNCCCCNCCCN)[C@@H](C)[C@@H]3CC[C@@]12C", "growth": "71.5%"},
      {"molecule": "O=C1c2cc(Br)ccc2Oc2cc([N+](=O)[O-])ccc2N1c1ccc(I)cc1F", "growth": "94.4%"},
      {"molecule": "O=C(Nc1ccc(Br)cc1F)c1cc(I)ccc1O", "growth": "3.12% (active)"},
      {"molecule": "COc1ccc(-c2cn3c(C(=O)Nc4ccccc4Cl)c(-c4ccccc4)c4c3n2CCCC4)cc1", "growth": "77.4%"},
      {"molecule": "CSc1nc2c(c(=O)[nH]1)N=C1c3ccccc3C(=O)C1C(c1ccccc1)N2", "note": "(stereo not drawn)", "growth": "37.5%"},
      {"molecule": "O=c1[nH]nnc2c1ncn2C1OC(CO)C(O)C1O", "note": "(stereo not drawn)", "growth": "97.7%"},
      {"molecule": "O=Cc1c(OCc2cnnn2CC(=O)Nc2ccc(Cl)cc2)ccc2ccccc12", "growth": "101%"},
      {"molecule": "O=C(c1nc2ccccc2[nH]1)C1[C@@H](c2cccc(O)c2)C2CC3CCCCC3N2[C@@]12C(=O)Nc1cc(Cl)ccc12", "note": "(stereo partly drawn)", "growth": "37.7%"},
      {"molecule": "Nc1nc(N)c2c(n1)NC1(C=C(O)c3ccccc31)C1=C(N2)c2ccccc2C1=O", "note": "(stereo not drawn)", "growth": "103%"},
      {"molecule": "COc1ccc(/C(C#N)=C/c2nc3c(N4CCOCC4)nc(Cl)nc3n2C)cc1OC", "growth": "12.5%"},
      {"molecule": "COc1cccc2c1C=C1CCCCC3=Cc4c(OC)cccc4OC13O2", "growth": "30.9%"},
      {"molecule": "COc1ccc(/C=C/C(=O)c2ccc(Nc3nc(NCCO)nc(Nc4ccc(Cl)cc4)n3)cc2)cc1", "growth": "53.4%"},
      {"molecule": "O=NN(C(=O)NC1CCC(C(=O)O)CC1)C1CCC(C(=O)O)CC1", "note": "(stereo not drawn)", "growth": "104%"},
      {"molecule": "CN1CCN(Cc2ccc(NC(=O)c3cncc(C#Cc4nc(N)nc5[nH]ncc45)c3)cc2C(F)(F)F)CC1", "growth": "107%"},
      {"molecule": "Nc1nc(-c2cnccn2)nn1-c1nc2ccccc2s1", "growth": "93.5%"},
      {"molecule": "CCOC(=O)c1cc2c(n1Cc1cc(OC)cc(OC)c1)-c1oncc1CCC2", "growth": "17.3%"},
      {"molecule": "CCOC(=O)c1c(Cl)c2c(n1Cc1ccccc1)-c1oncc1CCC2", "growth": "64.5%"},
      {"molecule": "COc1nc2c(c(=O)n1C)N=C1c3ccccc3C(=O)C1C(c1ccccc1)N2", "note": "(stereo not drawn)", "growth": "89.2%"},
      {"molecule": "CC1=C(CC(=O)c2cccc([N+](=O)[O-])c2)C(=O)c2ccccc2C1=O", "growth": "-81% (active)"},
      {"molecule": "O=C(Nc1ccc(-c2nc3cc4ccccc4cc3[nH]2)cc1)c1cccc(Br)c1", "growth": "25.9%"}
    ]}
  ]
}
